The record followed here is PubChem BioAssay.

A short description of experiment [1]: small molecules captured by biotinylated probe aFSTL3 – biochemical, small-molecule microarray, fluorescence 635/667, stem cell growth factor project, primary screen (AID 1064).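 Note: measures binding of the biotinylated anti-FSTL3 antibody to printed compounds.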 The conditions noted are these: higher = more signal.
A short description of experiment [2]: binders from COS7 lysate, DM2A8 probe, primary screen, torsin A project, cell lysate, small-molecule microarray, fluorescence 635/667 (AID 1065). To be noted: higher = more signal, COS7 lysate expressing mutant human TOR1A.
Experiment [3] can be described thus: small molecules captured by biotinylated probe aFGF2 – biochemical, small-molecule microarray, fluorescence 635/667, stem cell growth factor project, primary screen (AID 1067).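 Note: measures binding of biotinylated aFGF2 protein to printed compounds on slides; z-score merges feature fluorescence and signal-to-noise across triplicate slides.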 To be noted: higher = more signal.
Experiment [4] is described as follows: small molecules captured by biotinylated probe aFGF10 – biochemical, small-molecule microarray, fluorescence 635/667, stem cell growth factor project, primary screen (AID 1071).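 Note: score merges 667 nm spot intensity and signal to noise from triplicate slides.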 The conditions noted are these: higher = more signal.
For experiment [5], the target named is Neurogenic locus notch homolog protein 2 (Homo sapiens) (UniProt Q04721). In words: small molecules binding Notch2 protein – biochemical, small-molecule microarray, 635 nm fluorescence, stem cell growth factors, primary screen (AID 1073). The conditions noted are these: higher = more signal.
The target in experiment [6] is Pro-neuregulin-1, membrane-bound isoform (Homo sapiens) (UniProt Q02297). The experiment can be described thus: small molecules binding neuregulin-1 protein – biochemical, small-molecule microarray, fluorescence 635/667, psychiatric disease protein project, primary screen (AID 1075).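 Note: score combines 667 nm spot fluorescence with signal to noise.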 To be noted: NRG1 binding, 635 nm fluorescence, higher = more signal.
Experiment [7] has as its system Neuregulin-1 EGF-like domain. The experiment can be described thus: small molecules binding NRG1 EGF domain – biochemical, small-molecule microarray, 635 nm fluorescence, primary screen (AID 1081).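 Note: binding of the protein to compounds printed on small-molecule microarray slides.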 To be noted: higher = more signal.
A short description of experiment [8]: FRG1 expression reporter modulators in myotubes – cell-based, C2C12 myotubes, firefly/Renilla luciferase, luminescence, FRG1 inhibition for FSHD, primary screen (AID 1084). The conditions noted are these: FRG1 promoter luciferase, higher = more signal, called active from +8 up or from −8 down.
Experiment [9] can be described thus: small molecules captured by biotinylated probe aFST – biochemical, small-molecule microarray, fluorescence 635/667, stem cell growth factor project, primary screen (AID 1086).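 Note: score merges 667 nm fluorescence with signal-to-noise of each printed compound spot.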 To be noted: higher = more signal.
The nature of experiment [10]: binders of probe aHhip on microarray, primary screen, stem cell growth factor project, biochemical, small-molecule microarray, fluorescence 635/667 (AID 1087).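 Note: score merges spot fluorescence at 667nm with spot signal to noise ratio.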 The conditions noted are these: higher = more signal.
Experiment [11] deals with PRMT1 (protein arginine N-methyltransferase 1). In words: small molecules binding arginine methyltransferase PRMT1 – biochemical, small-molecule microarray, 635 nm fluorescence, primary screen (AID 1088).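 Note: binding of Prmt1 protein to compounds spotted on small-molecule microarray slides.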 To be noted: higher = more signal.
Experiment [12] is described as follows: growth effects on S. cerevisiae YJM789 – YJM789 clinical isolate, OD600, 24 h, basal, primary screen (AID 1089).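 Note: growth of clinical yeast isolate S. cerevisiae YJM 789 seeded 1000 cells per well; test concentration not given here.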 To be noted: higher = more signal, called active from +8 up or from −8 down.
Experiment [13] is described as follows: S. pombe growth modifiers, basal conditions – strain 972, OD600, 24 h, no modulator, primary screen (AID 1090).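 Note: basal condition with compound alone and no growth modifier present; test concentration not given here.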 The conditions noted are these: S. pombe 972 growth, higher = more signal, called active from +8 up or from −8 down.
Experiment [14] in a line: budding yeast growth modifiers under rapamycin – strain BY4716, OD600, 96 h, primary screen (AID 1091). Note: test concentration not given here. The conditions noted are these: S. cerevisiae BY4716 + rapamycin, higher = more signal, called active from +8 up or from −8 down.
Experiment [15] concerns the target Torsin-1A-interacting protein 2 (Homo sapiens) (UniProt Q8NFQ8). In words: small molecules binding lysate-expressed LULL1 – cell lysate, human LULL1 lysate, 635/667 nm fluorescence, primary screen (AID 1092).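 Note: probe is lysate of COS7 cells overexpressing human LULL1; score merges per-feature 667 nm fluorescence with signal-to-noise.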 The conditions noted are these: small-molecule microarray, hLULL1 lysate binding, 635 nm fluorescence; higher = more signal.
Experiment [16] in a line: optical density change of DRC41 E. coli – strain DRC41, OD650, 24 h, E. coli filamentation project, primary screen (AID 1093).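 Note: MC1000 strain lacking acrAB efflux and sulA so SOS filamentation is blocked; test concentration not given here.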 To be noted: E. coli DRC41 growth, higher = more signal, called active from +8 up or from −8 down.
A short description of experiment [17]: probe aLefty2 binding to arrayed compounds – biochemical, biotinylated probe, 635/667 nm fluorescence, primary screen (AID 1094).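 Note: score merges spot fluorescence near 667 nm with spot signal-to-noise ratio.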 To be noted: small-molecule microarray, higher = more signal.
For experiment [18], the system named is Noggin (protein binding on small-molecule microarray). The experiment can be described thus: small molecules binding Noggin protein – biochemical, 635/667 nm fluorescence, primary screen (AID 1095).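 Note: score merges 667 nm feature fluorescence with signal to noise over triplicate slides.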 To be noted: 635 nm fluorescence, higher = more signal.
Experiment [19] deals with Neurogenic locus notch homolog protein 3 (Homo sapiens) (UniProt Q9UM47). In words: small molecules binding NOTCH3 protein – biochemical, 635/667 nm fluorescence, primary screen (AID 1096). The conditions noted are these: small-molecule microarray, 635 nm fluorescence, higher = more signal.
A short description of experiment [20]: probe aEGFR binding to arrayed compounds – biochemical, biotinylated probe, 635/667 nm fluorescence, primary screen (AID 1097).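 Note: probe is a biotinylated anti-EGFR antibody binding compounds printed on slides; score combines fluorescence near 667 nm and signal to noise of each spot.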 To be noted: small-molecule microarray, higher = more signal.

The source made the active and inactive calls.

Chain of Neurogenic locus notch homolog protein 2 (Homo sapiens) (Q04721 whole entry, looked up, canonical isoform): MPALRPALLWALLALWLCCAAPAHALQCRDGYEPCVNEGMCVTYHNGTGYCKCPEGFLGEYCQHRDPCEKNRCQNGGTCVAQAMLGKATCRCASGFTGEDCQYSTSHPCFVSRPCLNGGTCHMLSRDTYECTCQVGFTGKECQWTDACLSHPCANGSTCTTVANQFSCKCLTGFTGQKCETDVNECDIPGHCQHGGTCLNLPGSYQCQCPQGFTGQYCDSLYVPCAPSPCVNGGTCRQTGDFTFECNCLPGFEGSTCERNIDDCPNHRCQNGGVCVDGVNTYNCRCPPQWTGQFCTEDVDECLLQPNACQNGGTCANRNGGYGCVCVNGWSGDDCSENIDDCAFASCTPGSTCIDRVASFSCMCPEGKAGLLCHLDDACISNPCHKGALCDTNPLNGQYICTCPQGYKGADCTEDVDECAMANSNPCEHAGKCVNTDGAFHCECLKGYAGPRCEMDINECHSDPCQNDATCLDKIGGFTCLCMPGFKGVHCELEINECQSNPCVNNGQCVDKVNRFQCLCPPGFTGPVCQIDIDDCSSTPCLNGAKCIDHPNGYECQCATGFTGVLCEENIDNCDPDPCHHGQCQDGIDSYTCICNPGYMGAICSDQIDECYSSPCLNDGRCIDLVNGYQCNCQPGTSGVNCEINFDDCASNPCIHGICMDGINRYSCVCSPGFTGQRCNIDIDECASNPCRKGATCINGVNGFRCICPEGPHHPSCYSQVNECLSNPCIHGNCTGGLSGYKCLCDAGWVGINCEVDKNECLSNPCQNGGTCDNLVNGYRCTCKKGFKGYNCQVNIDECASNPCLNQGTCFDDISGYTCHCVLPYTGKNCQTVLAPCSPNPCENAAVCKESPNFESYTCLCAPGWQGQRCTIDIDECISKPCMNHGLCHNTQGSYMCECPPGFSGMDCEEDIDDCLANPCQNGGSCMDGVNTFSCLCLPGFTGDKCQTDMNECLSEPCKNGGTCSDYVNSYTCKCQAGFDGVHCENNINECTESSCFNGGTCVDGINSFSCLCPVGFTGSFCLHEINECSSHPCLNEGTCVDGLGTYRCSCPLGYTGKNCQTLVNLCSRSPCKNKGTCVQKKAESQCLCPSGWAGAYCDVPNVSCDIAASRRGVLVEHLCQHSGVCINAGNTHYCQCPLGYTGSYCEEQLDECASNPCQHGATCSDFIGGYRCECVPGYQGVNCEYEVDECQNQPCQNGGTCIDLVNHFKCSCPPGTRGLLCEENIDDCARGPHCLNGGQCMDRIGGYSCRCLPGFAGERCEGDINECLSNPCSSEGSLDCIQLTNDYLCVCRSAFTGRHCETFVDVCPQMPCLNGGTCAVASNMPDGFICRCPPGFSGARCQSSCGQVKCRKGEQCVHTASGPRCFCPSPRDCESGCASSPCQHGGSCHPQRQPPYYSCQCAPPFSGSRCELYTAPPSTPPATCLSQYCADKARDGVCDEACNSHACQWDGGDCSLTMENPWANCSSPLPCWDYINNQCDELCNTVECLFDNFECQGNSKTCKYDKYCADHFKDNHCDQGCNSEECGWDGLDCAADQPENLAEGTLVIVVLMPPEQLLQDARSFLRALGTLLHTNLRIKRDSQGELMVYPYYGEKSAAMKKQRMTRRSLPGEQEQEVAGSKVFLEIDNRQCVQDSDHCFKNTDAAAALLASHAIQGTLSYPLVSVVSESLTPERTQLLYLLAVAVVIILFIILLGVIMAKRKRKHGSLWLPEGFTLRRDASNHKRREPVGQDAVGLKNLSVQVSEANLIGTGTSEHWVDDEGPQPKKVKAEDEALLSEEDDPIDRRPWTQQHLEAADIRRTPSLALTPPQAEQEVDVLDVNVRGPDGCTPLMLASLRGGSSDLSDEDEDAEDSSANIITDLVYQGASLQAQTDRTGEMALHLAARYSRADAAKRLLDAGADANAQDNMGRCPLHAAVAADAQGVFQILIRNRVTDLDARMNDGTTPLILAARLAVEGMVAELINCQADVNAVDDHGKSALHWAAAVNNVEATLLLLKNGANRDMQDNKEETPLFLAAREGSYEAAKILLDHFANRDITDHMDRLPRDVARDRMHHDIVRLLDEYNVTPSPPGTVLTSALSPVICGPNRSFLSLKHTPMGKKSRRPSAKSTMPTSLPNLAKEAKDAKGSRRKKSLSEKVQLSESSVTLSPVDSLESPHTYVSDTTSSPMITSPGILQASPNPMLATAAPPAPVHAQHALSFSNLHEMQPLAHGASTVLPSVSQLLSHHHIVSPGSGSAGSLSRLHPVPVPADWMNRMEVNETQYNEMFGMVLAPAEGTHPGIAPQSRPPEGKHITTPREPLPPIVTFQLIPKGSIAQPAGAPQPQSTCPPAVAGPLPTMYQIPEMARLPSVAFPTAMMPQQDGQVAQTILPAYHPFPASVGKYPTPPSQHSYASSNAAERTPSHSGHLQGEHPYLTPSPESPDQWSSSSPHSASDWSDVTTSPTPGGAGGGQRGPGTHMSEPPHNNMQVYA
Chain of Pro-neuregulin-1, membrane-bound isoform (Homo sapiens) (Q02297 whole entry, looked up, the tested form may be a part, canonical isoform): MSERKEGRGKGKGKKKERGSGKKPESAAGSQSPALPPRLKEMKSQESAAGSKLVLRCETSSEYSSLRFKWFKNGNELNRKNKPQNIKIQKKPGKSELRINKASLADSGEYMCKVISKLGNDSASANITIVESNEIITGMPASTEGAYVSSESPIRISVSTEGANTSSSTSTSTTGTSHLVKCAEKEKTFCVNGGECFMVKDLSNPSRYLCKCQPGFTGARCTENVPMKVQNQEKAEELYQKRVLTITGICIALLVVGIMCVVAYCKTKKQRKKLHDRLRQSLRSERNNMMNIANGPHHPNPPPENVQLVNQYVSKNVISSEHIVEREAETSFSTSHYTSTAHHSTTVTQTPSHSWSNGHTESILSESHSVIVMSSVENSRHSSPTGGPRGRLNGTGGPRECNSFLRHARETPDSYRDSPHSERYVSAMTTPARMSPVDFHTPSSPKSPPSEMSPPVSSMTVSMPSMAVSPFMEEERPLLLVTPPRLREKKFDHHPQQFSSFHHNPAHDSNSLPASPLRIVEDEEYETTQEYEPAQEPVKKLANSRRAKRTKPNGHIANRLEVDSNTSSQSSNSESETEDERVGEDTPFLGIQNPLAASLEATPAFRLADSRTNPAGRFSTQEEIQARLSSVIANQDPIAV
Chain of Torsin-1A-interacting protein 2 (Homo sapiens) (Q8NFQ8 whole entry, looked up): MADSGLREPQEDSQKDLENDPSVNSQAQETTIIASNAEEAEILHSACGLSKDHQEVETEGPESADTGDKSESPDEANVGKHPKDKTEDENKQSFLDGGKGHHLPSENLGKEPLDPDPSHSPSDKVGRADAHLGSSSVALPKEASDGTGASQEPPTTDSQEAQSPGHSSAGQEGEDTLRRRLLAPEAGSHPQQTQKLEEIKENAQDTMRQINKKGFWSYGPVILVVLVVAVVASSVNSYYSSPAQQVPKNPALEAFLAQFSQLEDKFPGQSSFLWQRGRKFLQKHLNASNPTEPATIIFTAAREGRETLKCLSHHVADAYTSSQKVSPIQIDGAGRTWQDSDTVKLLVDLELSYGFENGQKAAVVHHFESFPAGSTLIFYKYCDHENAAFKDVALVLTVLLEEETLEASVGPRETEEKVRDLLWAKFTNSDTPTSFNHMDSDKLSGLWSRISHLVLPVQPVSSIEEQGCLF

With `COC(=O)[C@@]1(Cc2ccccc2N=[N+]=[N-])N=C(c2ccc(OCCCO)cc2)O[C@H]1c1ccccc1CN=[N+]=[N-]`, the composite z-score in experiment [1] is 0.413; in experiment [2], 0.378; in experiment [3], -0.0899; in experiment [4], -0.136; in experiment [5] it was 0.0109; in experiment [6], 1.12. The composite z-score in experiment [7] was 1.29; in experiment [9], 0.69; in experiment [10], 0.0053; in experiment [11], 1.41; in [15] it was 2.6; in experiment [17], 0.0641. Further, the composite z-score in [18] is 0.836; in experiment [19] it was 0.041; in experiment [20], -0.114. In addition, the z-score in experiment [8] is -1.38 (inactive); in experiment [12], 0.653 (inactive); in experiment [13], -1.3 (inactive); in experiment [14] it was 28.5 (active); in experiment [16], 0.255 (inactive).
For `C[C@]1(C(=O)NCCN2CCOCC2)c2ccccc2C(=O)N(Cc2ccccc2)[C@H]1c1ccc(CO)cc1`, the composite z-score in experiment [1] is -0.0452; in experiment [2], 0.789; in experiment [3], 0.0008; in [4], -0.425; in experiment [5], -0.522; in experiment [6], 1.35. Besides, the composite z-score in experiment [7] is 1.26; in experiment [9] it was -0.352; in experiment [10], -0.0346; in experiment [11], -0.804; in experiment [15] it was 2.99; in experiment [17] it was -0.0539. Moreover, the figures for the composite z-score in experiment [18], in [19] and in experiment [20] were -0.54, -0.911 and -0.23, respectively. Besides, the z-score in experiment [8] is -0.351 (inactive); in experiment [12] it was 0.364 (inactive); in [13], -0.304 (inactive); in experiment [14] it was -0.877 (inactive); in experiment [16], 0.0355 (inactive).
In the case of `CC(C)CNC(=O)[C@@]1(C)c2ccccc2C(=O)N(Cc2ccc(OC(F)(F)F)cc2)[C@H]1c1ccc(CO)cc1`, the composite z-score in experiment [1] was 1.39; in [2], -0.37; in experiment [3], -0.0149; in experiment [4] it was -0.925; in experiment [5] it was -1.71; in [6], -0.81. Moreover, the composite z-score in experiment [7] was 0.257; in [9] it was -0.291; in [10], -0.353; in experiment [11] it was -0.379; in experiment [15], 0.932; in [17], 0.117. For the same molecule, the composite z-score in experiment [18] is -1.13; in experiment [19] it was -1.27; in experiment [20], -0.112. Also, the z-score in experiment [8] was -3.49 (inactive); in [12], -0.545 (inactive); in experiment [13], -0.808 (inactive); in [14], -0.53 (inactive); in experiment [16], 1.52 (inactive).
In the case of `C=CC[C@]1(C(=O)NCC(O)CO)N=C(c2ccc(OCCCO)cc2)O[C@H]1c1ccccc1` (stereo not given in full), the composite z-score in [1] is 1.28; in experiment [2], -0.012; in [3], -0.118; in experiment [4], -0.843; in experiment [5] it was -0.502; in [6], 2.14. Also, the composite z-score is 1.25 in experiment [7]; -0.0064 in experiment [9]; -0.124 in [10]; 0.16 in experiment [11]; 3.57 in [15]; 0.0544 in [17]. Besides, the figures for the composite z-score in experiment [18], in [19] and in experiment [20] were -0.923, -0.898 and -0.169, respectively. Moreover, the z-score in [8] was -1.1 (inactive); in [12], -1.44 (inactive); in experiment [13], -0.514 (inactive); in experiment [14], -1.18 (inactive); in experiment [16], 2.05 (inactive).
For the molecule `O=C(N1CCCCC1)[C@@]1(CCS(=O)(=O)c2ccccc2)N=C(c2ccc(OCCCO)cc2)O[C@H]1c1ccccc1`, the composite z-score worked out at 0.151 in experiment [1]; 0.529 in [2]; 0.236 in experiment [3]; 0.685 in experiment [4]; 1.4 in experiment [5]; 0.0933 in [6]. Further, the composite z-score in experiment [7] is 1.23; in experiment [9], 1.51; in experiment [10] it was -0.0645; in experiment [11] it was 1.24; in [15], 3.63; in experiment [17], 0.0971. Besides, the composite z-score in experiment [18] was 0.688; in [19] it was 1.12; in experiment [20] it was -0.0828. The z-score in experiment [8] was -0.144 (inactive); in [12] it was -0.418 (inactive); in [13], -0.938 (inactive); in experiment [14], 30.4 (active); in [16] it was 0.943 (inactive).
